Source: PubChem (National Center for Advancing Translational Sciences (NCATS))
An excerpt weighted towards active compounds, which were near 11% of everything screened.
L3MBTL1 block: blocks human L3MBTL1; Q9Y468; AlphaScreen L3MBTL1–H3K9me1 peptide binding; Potency, µM (highest dose often 57.1 µM), for the others: at the highest dose activity, negative = inhibition, usual class: inhibitors; AID 485360; 0.66% of 230,000 active; note: % is set by controls: 0 for no effect and ±100 for the full control effect; nearly all actives have a fitted effect of over 60% in size
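L3MBTL1 (50 nM) pre-complexed 30 min with biotinylated H3(1-15)K9me1 peptide (75 nM), then compounds added for 30 min at room temperature; AlphaScreen streptavidin donor/nickel chelate acceptor beads (10 ug/mL final) read after 30 min dark incubation.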
G9a inh: inhibitors of human histone lysine methyltransferase G9a. Q96KQ7. G9a H3K9 monomethylation, AlphaScreen, 2 h. Potency, µM (top dose mostly 102 µM), for inactives: at the top dose activity, negative = inhibition, usual class: inhibitors. 8.8% of 350,000 active; note: % is set by controls: 0 for no effect and ±100 for the full control effect; nearly all actives have a fitted effect of over 75% in size
Target sequence (Q96KQ7 913-1193 limits assumed): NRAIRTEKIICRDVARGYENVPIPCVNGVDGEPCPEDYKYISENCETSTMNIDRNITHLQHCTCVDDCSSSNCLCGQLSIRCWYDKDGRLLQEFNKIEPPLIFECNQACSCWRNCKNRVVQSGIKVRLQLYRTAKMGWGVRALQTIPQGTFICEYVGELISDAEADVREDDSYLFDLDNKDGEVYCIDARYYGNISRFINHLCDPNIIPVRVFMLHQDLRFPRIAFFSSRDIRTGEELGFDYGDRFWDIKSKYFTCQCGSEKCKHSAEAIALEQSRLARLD
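G9a (20 nM) was preincubated 15 min with compound, then reacted 2 h at room temperature with 500 nM biotin-H3K9 peptide and 20 µM SAM. Monomethyl-H3K9 detected by AlphaScreen using anti-H3K9me1 antibody.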
HP1b binding inh: HP1-beta chromodomain-methylated histone interaction inhibition; P83916; AlphaScreen HP1-beta / biotin-H3K9me3 peptide binding; Potency, µM (top dose mostly 114 µM), for inactives: top-dose activity change, negative = inhibition, most hits filed as inhibitors; 0.56% of 390,000 active; AID 540317; note: nearly all actives have a fitted effect of over 70% in size
Target sequence (P83916 whole entry, looked up): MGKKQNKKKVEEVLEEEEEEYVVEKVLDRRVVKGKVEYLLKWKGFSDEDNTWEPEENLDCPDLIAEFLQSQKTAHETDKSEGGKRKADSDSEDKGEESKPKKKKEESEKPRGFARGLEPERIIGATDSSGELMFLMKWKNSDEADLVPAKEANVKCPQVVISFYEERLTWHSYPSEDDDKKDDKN
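HP1-beta protein (50 nM final) preincubated 30 min at room temperature with biotinylated H3(1-18)K9me3 peptide (50 nM) in PBS pH 7.4, 0.01% Tween-20, then compound added for 30 min. AlphaScreen streptavidin donor/nickel chelate acceptor beads (10 ug/mL final), 30 min dark, luminescence read.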
BAZ2B block: blocks human BAZ2B; Q9UIF8; AID 504333; AlphaScreen BAZ2B-H3K14Ac peptide displacement; 4.4% of 360,000 active; Potency, µM (titrated, usually from 114 µM), inactives show at the top dose activity change, negative = inhibition, usual class: inhibitors; note: % is set by controls: 0 for no effect and ±100 for the full control effect; nearly all actives have a fitted effect of over 60% in size
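Inhibition is scored as reduced AlphaScreen emission. The BAZ2B/b-H3(5-23)K14Ac complex (50 nM each) in PBS pH 7.4, 0.01% Tween-20 meets compound (up to 110 uM) for 30 min at RT before bead addition.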
JMJD2A Tudor: JMJD2A Tudor domain (human) inhibition. O75164. AlphaScreen JMJD2A-Tudor / H3K4me3 peptide binding. Potency, µM (highest dose often 114 µM), for inactives: at the highest dose activity change, negative = inhibition, actives largely listed as inhibitors. 4.4% of 390,000 active. AID 504339; note: % is set by controls: 0 for no effect and ±100 for the full control effect; nearly all actives have a fitted effect of over 50% in size
Numbers without * were called inactive; u = inconclusive; x = no result shown; [ ] = remark or other dose. Calls come from the whole dose curve; as a rule, active = well fitted inhibition curve with a large enough effect; inconclusive = small, poorly fitted or top-dose-only effect; inactive = no such curve, though single readings can be large or run the other way. Potency is the fitted concentration of half-maximal effect.

SMILES | L3MBTL1 block | G9a inh | HP1b binding inh | BAZ2B block | JMJD2A Tudor
CC(=O)NC1=NN(C(C)=O)C(C)(c2cccnc2)S1 (stereo unspecified) | x | 45µM* | 0% | 5% | -8%
CCCCCCCCCCCCC/C=C/[C@@H](O)[C@H](CO)N(C)C | x | 21%[59 µM] | x | x | x
C=CCNC(=S)/C(=C(/[O-])c1ccc([N+](=O)[O-])cc1)[n+]1ccccc1 | -27% | 45µM* | 7% | 4% | -11%[11.4 µM]
CCOc1ccccc1C1C(C#N)=C(N)SC(N)=C1C#N | -3% | u | 1% | 2% | 79µM*
COc1ccccc1-n1cnc2c(c1=O)c1nc3ccccc3nc1n2-c1ccc(C)c(C)c1 | -2% | -10%[59 µM] | 39% | 56µM* | -30%
CC(=O)Nc1ccc(N2C(=O)CC(N3CC(C)OC(C)C3)C2=O)cc1 (stereo unspecified) | 0% | 22µM* | 53% | 8% | -13%
O=c1c2cc(NC(=S)NCCN3CCCCCC3)ccc2nc2n1CCCCC2 | -5% | u | 6% | -21% | -32%
COc1cc(OC)c(NS(=O)(=O)c2cc(-c3cnc(C)o3)ccc2OC)cc1Cl | x | -1%[12.7 µM] | 21% | -36% | -19%
OCCC1CN(Cc2cc3ccccc3o2)CCN1Cc1ccc(F)cc1 (stereo unspecified) | -2% | -12% | 28% | -6% | -7%
COc1ccc(NC(=O)c2ccc(-c3nc(COc4ccccc4)c(C)o3)cc2)cc1 | x | -21%[59 µM] | 25% | -14% | -8%
CCc1cccc(C)c1NC(=O)CCn1c(=O)c2cccn2c2ccccc21 | x | -31%[59 µM] | 10% | -3% | -19%
CCOc1ccc(NC(=O)CN(C)C(=O)c2cc([N+](=O)[O-])ccc2Sc2ccccc2)cc1OCC | x | x | -6% | x | u
Cc1cccc(NC(=O)COC(=O)CCc2c[nH]c3ccccc23)c1 | -2% | 0%[59 µM] | 27% | -10% | 6%
COc1ccccc1NC(=O)C(=O)NNC(=O)c1ccco1 | 4% | 8.9µM* | 16% | u | u
COc1ccc(NC(=O)N2CCN(c3cc(-c4noc(C)n4)ccc3C)CC2)c(OC)c1 | x | 12%[59 µM] | 35%[57 µM] | -9% | -30%
COC(=O)c1sccc1S(=O)(=O)N(CC(=O)NCc1ccccc1)c1ccc(C)cc1 | x | 11%[59 µM] | 6% | -13% | -16%
COc1ccc(CNCCCC(=O)Nc2c(Cl)ccc(C)c2Cl)cc1OC | x | 3.2µM* | 79µM* | 56µM* | 0.79µM*
COc1ccc(-c2nc(-c3cccc(C)c3)nc(Cl)c2C#N)cc1 | 11% | 50µM* | x | -35% | x
Cc1cc(C)c2sc(N3CCN(C(=O)c4ccc(N(C)C)cc4)CC3)nc2c1 | x | 22µM* | u | 20µM* | 40µM*
Cc1ccc(C)c(NC(=O)CSc2c3c(nc4ccc(Cl)cc24)CCCC3)c1 | x | -8%[59 µM] | 22% | x | -16%
COc1cc(/C=N/Nc2ccc(Cl)c(C(=O)O)c2)ccc1OC(=O)c1cccs1 | -6% | 25µM* | -7% | u | u
CCn1c(C(=O)Nc2ccccc2C(=O)OC)cc2sc(Cl)cc21 | x | 25%[59 µM] | 119% | 8% | 41%
CCOc1cc(N2CCOCC2)c(OCC)cc1NC(=O)c1ccc(=O)n(Cc2ccccc2)n1 | -8% | 22% | x | -2% | x
CCOC(=O)C1CCN(C(=O)c2ccc3c(c2)sc2nc(-c4ccccc4)cn23)CC1 | x | -2%[59 µM] | 25% | -11% | -11%
O=C1OC(c2ccc(F)cc2)=C/C1=C\c1ccc([N+](=O)[O-])o1 | x | 10µM* | x | 45µM* | x
CCSc1ncc(Cl)c(C(=O)N(Cc2ccccc2Cl)C2CCS(=O)(=O)C2)n1 (stereo unspecified) | x | -39%[59 µM] | 29% | -19% | -24%
Cc1ccc(Nc2nc(-c3ccc(C)cc3)c(CC(=O)O)s2)cc1 | -7% | 35µM* | -23% | u | u
CC1(C)Cc2c(C#N)c(NCCc3ccccc3)nc(-c3ccco3)c2CO1 | 4% | -25% | 3% | 0% | 37%
CCOC(=O)C1=C(CS(=O)(=O)c2ccc(F)c(C)c2)NC(=O)NC1c1ccccc1OC (stereo unspecified) | x | 3%[59 µM] | 24% | -8% | -21%
Oc1ccc(-c2nc3ccccn3c2Nc2ccc3c(c2)OCCO3)cc1 | x | 13µM* | -37% | 40µM* | 50µM*
